WRN inhibitor: qHTS for Inhibitors of WRN Helicase. Bifunctional 3'-5' exonuclease/ATP-dependent helicase WRN (Homo sapiens), Q14191. WRN helicase unwinding, fluorescent forked duplex, kinetic. Potency, µM (doses to about 114 µM), for the others: at the top dose activity change, negative = inhibition, actives largely listed as inhibitors. 360,000 tested, 0.46% active; further: potency means the concentration at half of the fitted maximal effect; on the % scale 0 is the no-effect control and ±100 the full control effect; nearly all actives have a fitted effect of over 55% in size
Target sequence (Q14191 whole entry, looked up): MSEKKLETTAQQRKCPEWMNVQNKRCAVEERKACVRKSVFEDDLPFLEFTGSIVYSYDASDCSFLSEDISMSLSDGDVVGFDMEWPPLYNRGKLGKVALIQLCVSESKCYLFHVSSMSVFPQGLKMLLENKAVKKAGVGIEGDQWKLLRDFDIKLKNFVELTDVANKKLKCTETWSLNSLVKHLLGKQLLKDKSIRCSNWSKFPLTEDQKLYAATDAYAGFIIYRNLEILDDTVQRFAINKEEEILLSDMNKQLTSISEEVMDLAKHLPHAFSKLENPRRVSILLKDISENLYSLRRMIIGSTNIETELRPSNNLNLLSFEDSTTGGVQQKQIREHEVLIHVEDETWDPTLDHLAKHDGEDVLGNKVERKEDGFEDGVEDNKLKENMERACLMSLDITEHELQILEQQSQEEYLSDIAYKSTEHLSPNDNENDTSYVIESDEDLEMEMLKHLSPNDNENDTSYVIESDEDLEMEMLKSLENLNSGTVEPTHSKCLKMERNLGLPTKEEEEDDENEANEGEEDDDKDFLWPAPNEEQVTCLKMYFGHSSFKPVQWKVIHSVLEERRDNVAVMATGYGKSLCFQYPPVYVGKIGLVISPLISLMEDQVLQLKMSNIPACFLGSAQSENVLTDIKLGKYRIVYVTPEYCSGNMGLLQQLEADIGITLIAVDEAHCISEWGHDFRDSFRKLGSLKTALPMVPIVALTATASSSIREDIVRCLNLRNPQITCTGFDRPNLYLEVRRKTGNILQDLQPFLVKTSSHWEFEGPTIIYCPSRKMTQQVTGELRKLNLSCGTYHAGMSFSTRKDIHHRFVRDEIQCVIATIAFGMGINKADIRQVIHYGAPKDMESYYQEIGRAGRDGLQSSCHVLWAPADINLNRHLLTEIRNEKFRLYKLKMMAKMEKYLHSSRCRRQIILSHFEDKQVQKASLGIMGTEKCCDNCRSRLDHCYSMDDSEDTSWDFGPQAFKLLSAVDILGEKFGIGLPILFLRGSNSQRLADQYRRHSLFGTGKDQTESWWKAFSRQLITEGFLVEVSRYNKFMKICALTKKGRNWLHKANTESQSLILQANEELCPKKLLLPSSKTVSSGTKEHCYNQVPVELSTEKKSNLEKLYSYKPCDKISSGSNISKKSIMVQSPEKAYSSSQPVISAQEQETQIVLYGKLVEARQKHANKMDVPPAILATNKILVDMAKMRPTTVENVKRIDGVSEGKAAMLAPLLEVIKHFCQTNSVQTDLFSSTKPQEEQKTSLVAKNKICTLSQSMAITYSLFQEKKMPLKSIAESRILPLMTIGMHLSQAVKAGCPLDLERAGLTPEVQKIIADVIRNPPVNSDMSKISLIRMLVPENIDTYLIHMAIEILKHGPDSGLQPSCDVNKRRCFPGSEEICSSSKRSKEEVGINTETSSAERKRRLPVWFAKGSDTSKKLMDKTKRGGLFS
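Primary qHTS, 1536-well format. 20 nM WRN + compound, 15 min RT; start with 100 nM forked fluorophore/quencher duplex, 2 mM ATP (final); kinetic read ex 525/em 598 nm.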
POLB inh: qHTS Assay for Inhibitors of DNA Polymerase Beta | P06746 | Pol beta primer extension/strand displacement, fluorescence kinetic | Potency, µM (top dose mostly 114 µM), for inactives: at the highest dose activity change, negative = inhibition, actives largely listed as inhibitors | 340,000 tested, 1.3% active | AID 485314, 2010; further: potency means the concentration at half of the fitted maximal effect; on the % scale 0 is the no-effect control and ±100 the full control effect
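Pol beta (10 nM) was preincubated with compound for 15 min at room temperature. The reaction was then started with 50 nM substrate and read immediately and after a further 10 min at room temperature.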
Pol eta inh: qHTS for Inhibitors of Polymerase Eta. DNA polymerase eta (Homo sapiens), Q9Y253. recombinant Pol eta, fluorescent DNA replication assay. Potency, µM (top dose mostly 114 µM), without a hit: top-dose activity change, negative = inhibition, most hits filed as inhibitors. 390,000 tested, 1.2% active. AID 588591, 2011; further: potency means the concentration at half of the fitted maximal effect; on the % scale 0 is the no-effect control and ±100 the full control effect
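Pol eta (10 nM) was preincubated with compounds for 15 min at room temperature, after which fluorescent replication substrate (50 nM final) was added to start the reaction. Fluorescence was read kinetically at 0 and 10 min.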
POLI inh: qHTS for Inhibitors of Polymerase Iota; Pol iota fluorescent replication assay, 10 min; AID 588590, 2011; Potency, µM (doses to about 115 µM), inactives show at the highest dose activity, negative = inhibition, hits mostly inhibitors; DNA polymerase iota (Homo sapiens), Q9UNA4; 390,000 tested, 1% active; further: potency means the concentration at half of the fitted maximal effect
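Pol iota at 10 nM preincubated 15 min with compounds at room temperature; reaction started with fluorescent substrate, 50 nM final. Fluorescence read kinetically at 0 and 10 min; buffer-only wells as negative control.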
PI5P4K alpha inh: qHTS for Inhibitors of phosphatidylinositol 5-phosphate 4-kinase (PI5P4K); max response, %; 330,000 tested, 1.2% active; PI5P4Kalpha enzyme, ADP-Glo luminescence, 60 min; active compounds read low; active means max response of -50% or lower; inconclusive means between -30% and -50%; inactive means -30% or higher; further: value at the top dose of about 77 µM; on the % scale 0 is the no-effect control and ±100 the full control effect
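Controls without substrate or without enzyme flank wells where PI5P4Kalpha converts substrate using 5 microM ATP (final). Incubation lasts 60 minutes at room temperature; ADP formed is read by ADP-Glo luminescence.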
POLK inh: qHTS for Inhibitors of Polymerase Kappa; purified Pol kappa, fluorescent DNA synthesis assay, 10 min; Potency, µM (doses to about 107 µM), inactives show at the top dose activity, negative = inhibition, usual class: inhibitors; 400,000 tested, 0.53% active; further: potency means the concentration at half of the fitted maximal effect; on the % scale 0 is the no-effect control and ±100 the full control effect
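Inhibition of 10 nM Pol kappa is measured by a fluorescent read-out at 0 and 10 min following addition of 50 nM substrate (final), with a 15-min room-temperature compound preincubation.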
ADP-Glo interf: qHTS for Inhibitors of PI5P4K: ADP-Glo counter assay | shares compounds with PI5P4K alpha inh | ADP-Glo detection counter-screen, luciferase luminescence, no enzyme | Potency, µM (series often up to 76.9 µM), for inactives: at the top dose activity change, negative = inhibition, hits mostly inhibitors | 1,100 tested, under 10 active | AID 743285, 2014
The depositor's hits bear a star; ? = inconclusive; nt = no result given; [ ] = remark or other dose. An excerpt weighted towards active compounds, which were near 2.8% of everything screened. Unless noted, the call rests on the fitted dose curve; in most records, active means well fitted curve in the direction sought with a large enough effect; inconclusive means small, poorly fitted or top-dose-only effect, or another doubt; inactive means no such curve, though single readings can be large; an effect the other way counts as inactive or inconclusive.

SMILES | WRN inhibitor | POLB inh | Pol eta inh | POLI inh | PI5P4K alpha inh | POLK inh | ADP-Glo interf
Brc1ccc(-c2nn3c(-c4ccncc4)nnc3s2)o1 | nt | -4.9% | nt | nt | nt | nt | nt
Cc1ccc(C(=O)N2CCc3cc(CNS(=O)(=O)c4cccs4)ccc32)cc1 | nt | 6.0% | -10.8% | 5.2% | nt | -3.8%[60.1 µM] | nt
Clc1ccc(-c2nc(-c3ccccn3)no2)cc1Cl | -4.9% | 29.8% | -9.2% | 27.2% | nt | -0.6% | nt
CC(C)NC(=O)N1c2ccccc2Sc2ccccc21 | 3.8% | 0.7% | -19.5% | 183.6% | -60.4* | 1.2% | -1.0%
CCOc1ccccc1C(=O)Nc1ccc(-n2nncc2-c2ccccc2)cc1 | nt | 22.5% | -6.8% | ? | nt | -11.3%[60.1 µM] | nt
Clc1ccc(/C=C/c2ccncc2)cc1Cl | nt | nt | nt | 0.9% | nt | -0.4% | nt
Cc1ccc(OCC(=O)NNC(=O)c2cc3ccccc3o2)cc1 | -7.9% | ? | 15.4% | -5.7% | 1.6 | -1.9% | nt
O=C1/C(=C/c2cccnc2)SC(=S)N1NS(=O)(=O)c1ccccc1 | -25.1% | 20.3% | -15.5% | 82.4% | ? | -12.3% | nt
c1ccc(Nc2ccnc(Nc3ccccc3)n2)cc1 | -3.3% | -12.8% | -19.9% | 6.9% | 7.8 | 3.7% | nt
O=C(Nc1ccccc1Br)N1CCC(CN2CCCC2)CC1 | nt | -7.9% | -0.4% | -12.6% | nt | -9.1%[60.1 µM] | nt
Cc1ccc(NC(=O)N2CCC(NC(=O)c3ccco3)CC2)cc1 | 3.9% | 13.8% | -9.6% | 2.5% | -1.8 | -10.4% | nt
COc1ccc(OCC(=O)Nc2ccc(C(=O)Nc3ccccc3C(=O)O)cc2)cc1 | -5.3% | ? | ? | -18.8% | ? | 3.2% | nt
COc1ccc(C(=O)Nc2nnc(SCc3cc(=O)c4cc(C)ccc4[nH]3)s2)cc1OC | nt | 5.7% | 14.2% | -21.1% | nt | -9.8%[60.1 µM] | nt
CCOc1ccc(CC(=O)Nc2sc(Cc3ccccc3)c(C)c2C(N)=O)cc1OCC | -5.3% | -10.4% | -16.9% | -1.5% | -53.4* | -7.3% | -2.1%
Cn1c(=O)oc2cc(S(=O)(=O)Nc3ccccc3)ccc21 | -6.5% | -7.4% | -5.5% | 69.4% | -55.3* | -8.3% | 5.4%
CNc1cnn(-c2ccccc2)c(=O)c1Cl | 12.7% | 14.8% | -5.3% | -2.0% | -27.6 | -2.0% | nt
COc1ccc(-c2nc(SCCOc3ccccc3Cl)n3[nH]c(=O)cc3n2)cc1 | nt | -31.3% | -4.9% | -20.0% | nt | -21.0% | nt
CN(Cc1cn(-c2ccccc2)nc1-c1cc2ccccc2o1)C(=O)CCC(=O)O | -23.8% | 7.6% | -17.6% | 32.3% | -58.5* | 0.6% | -0.5%
COCc1ccc2oc(C(=O)O)cc2c1 | ? | 19.1% | -16.5% | -15.6% | -67.6* | -6.6% | -0.5%
COc1ccc(CNC(=O)c2cnc3sc(N4CCOCC4)nn3c2=O)cc1 | nt | 3.5% | -4.2% | ? | nt | ? | nt
COc1ccc(C(=O)N2CCC2(C)C(=O)O)cc1F (stereo not given) | 1.7% | nt | nt | nt | ? | nt | 1.9%
O=C(O)CCC(=O)N1CCC(n2nnc3cc(C(F)(F)F)ccc32)CC1 | -5.6%[11.6 µM] | 6.9% | ? | ? | -23.7 | -30.0% | 2.1%
CCS(=O)(=O)Nc1ccc(-c2nc3cccnc3s2)cc1 | 4.0% | 3.0% | -9.9% | 20.3% | -59.5* | 1.1% | -8.6%
COc1ccccc1CCNC(=O)COc1cccc2c1OC(C)(C)C2 | -1.4% | nt | -19.9% | -6.4% | 3.2 | 8.9% | nt
CCN(CC(=O)Nc1ccc(NC(C)=O)cc1)C(=O)c1cc2c(s1)CCCC2 | -6.0% | nt | ? | ? | -50.4* | -21.8% | -6.4%
SMILES | WRN inhibitor | POLB inh | Pol eta inh | POLI inh | PI5P4K alpha inh | POLK inh | ADP-Glo interf
COc1ccc(/C=c2\s/c(=C(/C#N)C(=O)NCc3ccco3)n(-c3ccccc3)c2=O)cc1 | 0.7%[57.1 µM] | 2.1% | -9.8% | 52.8% | 0.0 | 1.5% | nt
CCn1c(CC(=O)Nc2ccccc2F)nnc1SCC(=O)NC1CCCCC1 | -4.1%[11.6 µM] | 2.0% | ? | ? | -29.1 | ? | -5.9%
Cc1ccc(-c2nc3c(c(=O)[nH]c(=O)n3Cc3ccccc3)n2Cc2ccccc2)o1 | -10.1% | 3.9% | -18.2% | 144.7% | ? | -6.9% | nt
O=C(NCC(c1ccc2c(c1)OCO2)N1CCOCC1)c1c(F)cccc1F (stereo not given) | nt | 9.0% | 2.7% | ? | nt | -8.1%[60.1 µM] | nt
CC1CCCC(C)N1C(=O)COC(=O)CNC(=O)c1ccccc1 (stereo not given) | -10.4% | nt | -13.3% | 11.4% | -3.5 | -12.2% | -1.3%
COc1ccc2nc(-c3ccco3)c(-c3ccco3)nc2c1 | 44.7µM* | 22.4µM* | 3.16µM* | ? | -57.9* | ? | -3.2%
COc1cccc(N2CCN(CC(=O)NC(=O)NCc3ccco3)CC2)c1 | -31.2% | 7.94µM* | 79.4µM* | 12.6µM* | -70.6* | ? | 0.8%
CCCNC(=O)C1CCN(S(=O)(=O)c2ccc3[nH]c(=O)ccc3c2)CC1 | 4.3% | 5.8% | -4.0% | -4.4% | -14.9 | 6.0% | nt
COc1ccc(OC)c(NC(=O)CSC2=Nc3ccccc3C3=NC(CCC(=O)NCCc4ccccc4)C(=O)N23)c1 (stereo not given) | nt | 1.8% | -13.6% | -15.1% | nt | 4.3%[60.1 µM] | nt
CCn1c(=O)cc(SCC(=O)NCCc2cccc(C)c2)c2ccccc21 | nt | 5.6% | -8.5% | 34.5% | nt | -8.6% | nt
O=c1cc(CSc2ccc(Cl)cc2)nc2nc[nH]n12 | -10.3% | 0.2% | 6.4% | 2.5% | -67.2* | -12.2% | -11.8%
Cc1cc(C(=O)Nc2cccc3c2O[C@@H](CN(C)S(C)(=O)=O)[C@H](C)CN([C@@H](C)CO)C3=O)n(C)n1 | 3.7% | nt | -6.9% | -5.2% | -0.4 | -8.4% | 1.5%
Cc1cccc(C)c1NC(=O)C(c1ccccc1)n1c(=O)c(-c2ccco2)nc2ccccc21 (stereo not given) | -11.5% | nt | nt | nt | -51.8* | nt | -4.2%
NC(=O)C1CCN(c2cc(Cl)nc(N)n2)CC1 | -21.3% | -1.6% | -5.2% | ? | -52.7* | 0.1% | 3.1%
